The results in this text go back to article PMC5892938, “SARNAclust: Semi-automatic detection of RNA protein binding motifs from immunoprecipitation data”.

In all, about 11,000 sequences were measured (“log2 fold change”: median about 0.00022, highest 2% from about 0.34 on). Some of the results follow.

In the assay the target is GST-SBP-SLBP (stem-loop binding protein) (Homo sapiens, UniProt Q14493 1-270). Put plainly: targeted RNA Bind-n-Seq; RBNS binding buffer: 25 mM Tris pH 7.5, 150 mM KCl, 3 mM MgCl2, 0.1% Tween, 0.5 mg/mL BSA, 1 mM DTT; 27 nM protein, 750 pM RNA pool; temperature not stated; high values mean tight binding. To be noted: protein: recombinant; tags: N-terminal GST and SBP (pGEX6P1-SBP); structured_RNA. A digest of the protocol: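 The GST-SBP-tagged protein was expressed in Rosetta(DE3) pLysS E. coli, glutathione-purified and incubated at 27 nM with 750 pM of a designed, T7-transcribed RNA oligo pool in RBNS binding buffer. Bound RNA was reverse transcribed with a 10-nucleotide barcoded primer, PCR-amplified and sequenced on a MiSeq with 200-cycle paired-end reads. Reads were joined with FLASH, aligned with HISAT2 and collapsed by barcode. The binding signal is the DEseq log2 fold change of read counts per sequence.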
Take “GGUCACGUCUCAAUCAACUCUACUCCCAGGGAAAACCCUGGUAAUUUCAACAGCUCGCAGUCAAG”: the binding signal is 0.454 ± 0.318 log2 fold change.

As for “GGUCACGUCUCAAUCAACUCUAUUCCCAGGGAAACCCCUGGCAUACUCAACAGCUCGCAGUCAAG”, the binding signal is 0.311 ± 0.273 log2 fold change.

As to “GGUCACGUCUCAAUCAACUCAAUCCCCAGGGAAAACCCUGGCAUACUCAACAGCUCGCAGUCAAG”, the binding signal came out at 0.351 ± 0.232 log2 fold change.

As to “GGUCACGUCUCAAUCAACUCAACUUCCAGGGAAAACCCUGGCAUUUUCAACAGCUCGCAGUCAAG”, the binding signal came to 0.305 ± 0.262 log2 fold change.

As to “GGUCACGUCUCAAUCAACUCUUUUUCCAGGGAAACCCCUGGUAUACUCAACAGCUCGCAGUCAAG”, the binding signal was found to be 0.445 ± 0.233 log2 fold change.

Take “GGUCACGUCUCAAUCAACUCUAUUCCCAGGGAAAACCCUGGCAUUUUCAACAGCUCGCAGUCAAG”: the binding signal was 0.49 ± 0.262 log2 fold change.

For “GGUCACGUCUCAAUCAACUCAUCUCCCAGGGAAAACCCUGGCAUUCUCAACAGCUCGCAGUCAAG”, the binding signal turned out to be 0.367 ± 0.304 log2 fold change.

Consider “GGUCACGUCUCAAUCAACUCUUUUUCCAGGGAAAACCCUGGCGUAUUCAACAGCUCGCAGUCAAG”, for which the binding signal turned out to be 0.352 ± 0.225 log2 fold change.

As for “GGUCACGUCUCAAUCAACUCAGUUUCCAGGGAAAACCCUGGCUUUCUCAACAGCUCGCAGUCAAG”, the binding signal was 0.31 ± 0.297 log2 fold change.

As to “GGUCACGUCUCAAUCAACUCUUUUUCCAGGGAAAACCCUGGCAUGUUCAACAGCUCGCAGUCAAG”, the binding signal amounted to 0.34 ± 0.244 log2 fold change.

“GGUCACGUCUCAAUCAACUCUUCUCCCAGGGAAACCCCUGGCAUUCUCAACAGCUCGCAGUCAAG”: the binding signal was 0.304 ± 0.257 log2 fold change.

“GGUCACGUCUCAAUCAACUCCUUAGAGGGGGGGAAAACCCCUUUACCCUCAAAAUCAACAGCUCGCAGUCAAG”: the binding signal was found to be 0.546 ± 0.43 log2 fold change.

As to “GGUCACGUCUCAAUCAACUCCUUAGAGGGGGGGAAAACCCCUUUACCCUCGUUAUCAACAGCUCGCAGUCAAG”, the binding signal came to 0.302 ± 0.406 log2 fold change.

On to “GGUCACGUCUCAAUCAACUCCUUAGAGGGGGGGAAAACCCCUUUACCCUCAACCUCAACAGCUCGCAGUCAAG”, for which the binding signal was 0.395 ± 0.407 log2 fold change.

Consider “GGUCACGUCUCAAUCAACUCAAUGGAGGGGGGGAAAACCCCUUUACCCUCAAAAUCAACAGCUCGCAGUCAAG”, for which the binding signal came out at 0.547 ± 0.434 log2 fold change.

For “GGUCACGUCUCAAUCAACUCCUUAGAGGGGGGGAAAACCCCUUUACCCUCAACUUCAACAGCUCGCAGUCAAG”, the binding signal amounted to 0.489 ± 0.43 log2 fold change.

For the sequence “GGUCACGUCUCAAUCAACUCAUAGGAGGGGGGGAAAACCCCUUUACCCUCAUCAUCAACAGCUCGCAGUCAAG”, the binding signal turned out to be 0.315 ± 0.446 log2 fold change.

For the sequence “GGUCACGUCUCAAUCAACUCCCCAGAGGGGGGGAAAACCCCUUUACCCUCAUCCUCAACAGCUCGCAGUCAAG”, the binding signal was determined as 0.566 ± 0.415 log2 fold change.

Regarding “GGUCACGUCUCAAUCAACUCAUCAGAGGGGGGGAAAACCCCUUUACCCUCAACUUCAACAGCUCGCAGUCAAG”, the binding signal was 0.39 ± 0.431 log2 fold change.

Take “GGUCACGUCUCAAUCAACUCUUCAGAGGGGGGGAAAACCCCUUUACCCUCACAAUCAACAGCUCGCAGUCAAG”: the binding signal amounted to 0.311 ± 0.418 log2 fold change.

Take “GGUCACGUCUCAAUCAACUCAUCAGAGGGGGGGAAAACCCCUUUACCCUCAUCCUCAACAGCUCGCAGUCAAG”: the binding signal amounted to 0.388 ± 0.447 log2 fold change.

For the sequence “GGUCACGUCUCAAUCAACUCAUAGGAGGGGGGGAAAACCCCUUUACCCUCAACUUCAACAGCUCGCAGUCAAG”, the binding signal was found to be 0.451 ± 0.453 log2 fold change.

Regarding “GGUCACGUCUCAAUCAACUCCUUAGAGGGGGGGAAAACCCCUUUGCCCUCGUUUUCAACAGCUCGCAGUCAAG”, the binding signal turned out to be 0.342 ± 0.445 log2 fold change.

“GGUCACGUCUCAAUCAACUCCUUAGAGGGGGGGAAAACCCCUUUGCCCUCCGUAUCAACAGCUCGCAGUCAAG”: the binding signal worked out at 0.307 ± 0.406 log2 fold change.

“GGUCACGUCUCAAUCAACUCCUUAGAGGGGGGGAAAACCCCUUUGCCCUCACCGUCAACAGCUCGCAGUCAAG”: the binding signal came out at 0.412 ± 0.444 log2 fold change.

In the case of “GGUCACGUCUCAAUCAACUCCUUAGAGGGGGGGAAAACCCCUUUGCCCUCAACAUCAACAGCUCGCAGUCAAG”, the binding signal was determined as 0.411 ± 0.394 log2 fold change.

Take “GGUCACGUCUCAAUCAACUCUACGGCAGGAGUUUACUCCUGGAAUCUCAACAGCUCGCAGUCAAG”: the binding signal worked out at 0.318 ± 0.232 log2 fold change.

“GGUCACGUCUCAAUCAACUCUCUAGAGGGGGGGAAAACCCCUUUACCCUCACCAUCAACAGCUCGCAGUCAAG”: the binding signal was found to be 0.354 ± 0.424 log2 fold change.

On to “GGUCACGUCUCAAUCAACUCAAUAGAGGGGGGGAAAACCCCUUUACCCUCACCAUCAACAGCUCGCAGUCAAG”, for which the binding signal came to 0.306 ± 0.41 log2 fold change.

On to “GGUCACGUCUCAAUCAACUCAACAGAGGGGGGGAAAACCCCUUUACCCUCACCAUCAACAGCUCGCAGUCAAG”, for which the binding signal came to 0.341 ± 0.391 log2 fold change.

“GGUCACGUCUCAAUCAACUCCACAGAGGGGGGGAAAACCCCUUUACCCUCCAUCUCAACAGCUCGCAGUCAAG”: the binding signal was found to be 0.416 ± 0.406 log2 fold change.

Regarding “GGUCACGUCUCAAUCAACUCAAAAGAGGGGGGGAAAACCCCUUUACCCUCACCAUCAACAGCUCGCAGUCAAG”, the binding signal was 0.563 ± 0.413 log2 fold change.

Turning to “GGUCACGUCUCAAUCAACUCCAAGGAGGGGGGGAAAACCCCUUUACCCUCAAUCUCAACAGCUCGCAGUCAAG”, the binding signal was 0.482 ± 0.442 log2 fold change.

On to “GGUCACGUCUCAAUCAACUCCCUAGAGGGGGGGAAAACCCCUUUACCCUCACAAUCAACAGCUCGCAGUCAAG”, for which the binding signal was found to be 0.389 ± 0.428 log2 fold change.

As for “GGUCACGUCUCAAUCAACUCCCUAGAGGGGGGGAAAACCCCUUUACCCUCAAUGUCAACAGCUCGCAGUCAAG”, the binding signal was 0.558 ± 0.455 log2 fold change.
